Assay outcomes: PubChem, National Center for Advancing Translational Sciences (NCATS)
A selection: hits, their analogues and other compounds. The true share with any hit is near 17%.
TDP1 cell noCPT: qHTS for Inhibitors of human tyrosyl-DNA phosphodiesterase 1 (TDP1): qHTS in cells in absence of CPT. DT40 Tdp1-/- hTDP1 cells, no CPT, ATP luminescence, 48 h. Potency, µM (series often up to 46.2 µM), hits mostly inhibitors. 15% of 420,000 active; note: nearly all actives have a fitted effect of over 55% in size
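No-CPT arm: Tdp1-/-;hTDP1 DT40 cells (400/well) plus compounds, incubated ≥48 hr at 37 °C. Readout CellTiter-Glo luminescence.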
TDP1 cell CPT: qHTS for Inhibitors of human tyrosyl-DNA phosphodiesterase 1 (TDP1): qHTS in cells in presence of CPT | AID 686979, 2013 | chicken DT40 Tdp1-/-;hTDP1 cells + 20 nM CPT, ATP luminescence, 48 h | 12% of 420,000 active | Potency, µM (series often up to 46.2 µM), hits mostly inhibitors; note: nearly all actives have a fitted effect of over 55% in size
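Chicken DT40 Tdp1-/- cells stably complemented with human TDP1 were seeded at 400 cells/well in medium containing 20 nM camptothecin, exposed to pin-transferred compounds, and grown at 37 °C for at least 48 hr. Viability was read as ATP luminescence.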
ClpP mod: qHTS Assay for Activators of ClpP; ATP-dependent Clp protease proteolytic subunit (Bacillus subtilis (strain 168)), P80244; purified B. subtilis ClpP, FRET peptide cleavage, 20 min; Potency, µM (series often up to 57.5 µM); 1.9% of 340,000 active; AID 651965, 2013; active = well fitted falling curve with a large enough effect; inconclusive = small, poorly fitted or top-dose-only effect; inactive = no such curve, though single readings can be large or run the other way; note: the source files actives as falling curves though it sought activators and does not explain the sign; nearly all actives have a fitted effect of over 65% in size
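FRET quenching reversal measured ClpP activation: 10 microg/mL B. subtilis ClpP at pH 8 with the FRET-FV decapeptide, read at 430 nm after 320 nm excitation. The 20-min minus 0-min signal was scaled between DMSO/no-enzyme wells and ADEP (5.8 microM final).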
TDP1 block: qHTS Assay for Inhibitors of Tyrosyl-DNA Phosphodiesterase (TDP1); Tyrosyl-DNA phosphodiesterase 1 (Homo sapiens), Q9NUW8; recombinant TDP1, AlphaScreen DNA substrate cleavage; Potency, µM (highest dose often 130 µM), usual class: inhibitors; 0.28% of 350,000 active; note: nearly all actives have a fitted effect of over 40% in size
Target sequence (Q9NUW8 whole entry, looked up): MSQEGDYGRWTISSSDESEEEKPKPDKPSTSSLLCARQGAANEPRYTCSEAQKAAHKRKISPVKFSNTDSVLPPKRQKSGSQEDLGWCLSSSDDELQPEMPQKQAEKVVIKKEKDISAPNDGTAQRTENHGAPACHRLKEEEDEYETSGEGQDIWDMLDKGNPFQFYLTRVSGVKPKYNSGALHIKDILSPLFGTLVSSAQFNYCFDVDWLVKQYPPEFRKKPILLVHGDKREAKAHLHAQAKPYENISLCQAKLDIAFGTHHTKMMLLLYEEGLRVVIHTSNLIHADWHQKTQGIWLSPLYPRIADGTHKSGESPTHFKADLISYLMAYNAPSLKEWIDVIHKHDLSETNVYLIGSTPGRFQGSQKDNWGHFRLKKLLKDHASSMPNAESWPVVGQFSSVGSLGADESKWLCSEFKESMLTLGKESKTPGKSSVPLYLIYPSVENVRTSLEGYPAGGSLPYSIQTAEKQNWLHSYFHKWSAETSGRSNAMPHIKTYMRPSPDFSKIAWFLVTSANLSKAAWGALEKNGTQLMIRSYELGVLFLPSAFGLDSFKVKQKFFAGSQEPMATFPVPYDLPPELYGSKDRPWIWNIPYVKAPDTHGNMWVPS
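Signal: AlphaScreen proximity between streptavidin donor and anti-FITC acceptor beads on intact substrate. Reaction: Tdp1 1 nM, substrate 15 nM final, 5 min RT after 15 min compound preincubation.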
Hits are given with their value; i = inactive; ? = inconclusive; nt = no result given; [ ] = dose if it differs, or a comment. Unless noted, calls come from the whole dose curve; as a rule, active = well fitted curve in the direction sought with a large enough effect; inconclusive = small, poorly fitted or top-dose-only effect, or another doubt; inactive = no such curve, though single readings can be large; an effect the other way counts as inactive or inconclusive.

SMILES	TDP1 cell noCPT	TDP1 cell CPT	ClpP mod	TDP1 block
CCOC(=O)N1CCN(Cc2ccc3c(c2)OCO3)CC1	i	i	i	nt
CN1C(=O)C(C)(C)c2cc(S(=O)(=O)N3CCN(c4ccccc4F)CC3)ccc21	23µM	?	i	nt
COC(=O)C1CCN(C(=O)C2CCN(C(=O)[C@@H](NS(=O)(=O)c3ccc(C)cc3)C(C)C)CC2)CC1	i	i	i	nt
Cn1c(=O)c2c(nc(NCCCN3CCOCC3)n2Cc2ccc(Cl)cc2)n(C)c1=O	i	i	i	i
O=C1C2CC=CCC2C(=O)N1c1ccc(NCCc2cccc(F)c2)c([N+](=O)[O-])c1 (stereo not drawn)	11.6µM	?	i	i
Cc1cc(C(=O)NCCc2ccc(S(=O)(=O)NC(=O)NN3CCCCCC3)cc2)no1	?	?	nt	i
O=C1/C(=C\c2cccnc2)SC(=S)N1C1CCS(=O)(=O)C1 (stereo not drawn)	18µM	3.7µM	i	i
Clc1cccc(-c2nc3ccccn3c2Nc2ccc3c(c2)OCCO3)c1	8.2µM	?	i	i
O=C(COc1ccc(-c2ccccc2)cc1)NNC(=O)Nc1ccc(F)cc1F	i	i	31.6µM	i
COc1ccc([C@H]2CC(=O)C[C@@H](CCn3cc(CCc4ccccc4)nn3)O2)cc1	?	i	i	nt
Fc1ccc(-n2ncc3c(SCc4cccnc4)ncnc32)cc1	?	?	i	i
COc1ccc(Cc2c(-c3ccccc3)nc3c4ccccc4ccn23)c(C)c1	15µM	?	?	nt
Cc1cccc(C)c1NC(=O)COc1ccc2c(C)c(Cc3ccccc3)c(=O)oc2c1	12µM	?	i	i
O=C(CCCCn1c(=O)[nH]c2ccsc2c1=O)N1CCN(c2cccc(Cl)c2)CC1	13µM	16µM	i	i
COC(=O)Nc1ccc(S(=O)(=O)N2c3ccccc3CCC2C)cc1 (stereo not drawn)	2.59µM	4.61µM	i	i
COc1ccc(NC(=O)C2(C)CCN2Cc2ccc3ccccc3c2)cc1OC (stereo not drawn)	?	?	i	nt
O=C(CCCSc1nc2ccccc2[nH]1)N1CCN(c2ccc([N+](=O)[O-])cc2)CC1	8.2µM	10.3µM	i	i
CCN(CC)c1ccc(NC(=O)CN2C(=O)CC(C)(C)S(=O)(=O)c3ccccc32)c(C)c1	16µM	15µM	i	i
O=C(COc1ccc(Cl)cc1)OCC(=O)N1CCOCC1	i	i	i	i
Nc1nc2n(n1)C(c1cccs1)CC(c1ccc(F)cc1)N2 (stereo not drawn)	i	i	i	i
CC1CCc2ccccc2N1CC(=O)Nc1cccc(S(=O)(=O)N2CCCC2)c1 (stereo not drawn)	18µM	16µM	nt	i
CN(C)S(=O)(=O)N1CCCC(C(=O)c2ccc(C(F)(F)F)cc2)C1 (stereo not drawn)	?	i	i	i
CCn1ccnc1CNC(=O)CC1C(=O)NCCN1CC(c1ccccc1)c1ccccc1 (stereo not drawn)	i	i	nt	i
CS(=O)(=O)c1ccc(C(=O)OCC(=O)NCC2CCCO2)cc1[N+](=O)[O-] (stereo not drawn)	7.9µM	10µM	i	i
Cc1ccc(C)c(Oc2nc3c(c(=O)n(C)c(=O)n3C)n2Cc2ccccc2)c1	?	?	i	nt
SMILES	TDP1 cell noCPT	TDP1 cell CPT	ClpP mod	TDP1 block
CC(C)(C)c1ccccc1NC(=O)Nc1nc(C(N)c2ccccc2Cl)cs1 (stereo not drawn)	?	?	i	nt
Cc1ccccc1OC(=O)c1cc(-c2ccc3c(c2)OCCO3)on1	i	i	32µM	i
Cc1cc(Oc2c(C(F)(F)F)oc3c(CN4CCC(C)CC4)c(O)ccc3c2=O)cc(C)c1Cl	i	i	i	i
CCOc1ccc(S(=O)(=O)N(CC(=O)NCc2cccnc2)c2ccc(F)cc2)cc1	18µM	?	nt	i
O=c1c2ccccc2ncn1-c1ccc(Br)cc1[N+](=O)[O-]	i	i	i	nt
CCCCCCCCCCCCCCC(O)C[N+](C)(CCO)CCO (stereo not drawn)	3.66µM	2.31µM	i	nt
NS(=O)(=O)c1ccc(CNS(=O)(=O)Cc2ccc(Cl)cc2)cc1	i	i	i	i
Cc1ccc(Cl)cc1N1CCN(C(=O)c2noc(C(C)C)c2[N+](=O)[O-])CC1	?	23µM	i	i
O=C(c1ccco1)N1CCN(C(=O)C23CC4CC(CC(C4)C2)C3)CC1	?	?	i	i
O=C(Nc1cc(C(=O)NC2CCOCC2)c2c(c1)ncn2C1CCCC1)c1ccccc1	i	i	nt	nt
NC(=O)c1c(NC(=O)COC(=O)c2ccc(S(=O)(=O)Nc3ccccc3)cc2)sc2c1CCCC2	i	?	20µM	i
CSCC[C@H](NC(=O)c1cccc(S(=O)(=O)N2CCN(C)CC2)c1)c1nc2ccccc2[nH]1	i	?	nt	i
O=S(=O)(c1ccc2c(c1)OCCO2)N1CCNCC1	i	i	i	nt
COc1ccccc1-c1ccnc(-n2ncc(C(=O)N3CCN(C4CCCC4)CC3)c2-c2ccco2)n1	i	i[9.04 µM]	nt	nt
CCN(C(=O)c1sc2nc3n(c(=O)c2c1C)CCCC3)c1ccccc1F	?	?	i	i
CS(=O)(=O)c1ccc(C(=O)OCC(=O)NC23CC4CC(CC(C4)C2)C3)cc1[N+](=O)[O-]	?	?	i	i
COC(=O)c1ccccc1NC(=O)n1cc(C)cn1	i	i	31.6µM	i
CCc1cc(C(=O)N=Nc2c(O)[nH]c3c(Br)cc(Br)cc23)c2ccccc2n1	?	20.6µM	nt	i
Cc1ccc2c(c1)cc(C(=O)NCc1ccc(F)cc1)n2C	?	?	?	i
COc1ccc(-c2c(-c3ccc(C#N)cc3)oc(=O)c3cc(OC)c(OC)cc23)cc1	16µM	?	i	i
CN(CC(=O)Nc1ccc(Cl)cc1)C1=NS(=O)(=O)c2ccccc21	i	i	i	i
O=C(CN1C(=O)CCc2cc(S(=O)(=O)N3CCOCC3)ccc21)Nc1cccc(Cl)c1	i	i	i	i
CCCCCCN1C=CC(=C2C(=O)c3ccccc3C2=O)C=C1	?	?	i	i
COc1ccc(C(NC(=O)C2CCN(CCOc3ccc(Cl)cc3Cl)CC2)c2cccs2)cc1 (stereo not drawn)	16µM	?	i	nt
COc1ccc(Cc2nnc(N/N=C/c3ccc(O)cc3)[nH]c2=O)cc1OC	0.65µM	1µM	i	i
SMILES	TDP1 cell noCPT	TDP1 cell CPT	ClpP mod	TDP1 block
Cc1cc(C)cc(NC(=O)c2cc(S(=O)(=O)NCc3ccco3)ccc2F)c1	11µM	?	i	i
CC(C(=O)NCC(=O)Nc1ccc(F)c(F)c1F)N1CCN(c2ccc(O)cc2)CC1 (stereo not drawn)	15µM	?	i	i
COC(=O)c1ccc(NC(=O)CSc2nccn2CCc2ccccc2)cc1	18.4µM	?	i	i
Cc1nn(-c2ccccc2)c(C)c1/C=C1\C(=O)N(C)C(=S)N1C	16.4µM	?	nt	i
CC1(C)OC(=O)C2=C(C[C@@H](CCc3ccccc3)O[C@@H]2c2ccc(Cl)cc2)O1	?	?	i	nt
COc1ccc(Nc2cc(C)nc3c(C)cccc23)cc1OC	i	i	i	nt
Cc1ccc(C(=O)N2C(CC(=O)Nc3ccc(Cl)cc3)C(=O)NC3CCCCC32)cc1 (stereo not drawn)	?	16.4µM	nt	i
Cc1ccccc1OCCn1c(-c2ccc(Cl)cc2)nc2ccccc2c1=O	i	i	i	nt
CCOC(=O)c1c(CC(C)C)csc1NC(=O)COC(=O)c1ccc(O)cc1	18µM	23µM	?	i[0.505 µM]
COc1ccccc1C(=O)N(Cc1ccco1)Cc1ccccc1F	21µM	?	i	i
N#Cc1cc(C(=O)c2cc(Br)ccc2O)cn(C2CCCCC2)c1=O	20µM	13µM	i	i
Cc1cccc(C)c1NC(=O)Nc1csc2c1CCCC2	i	i	i	i
